# Hits are enriched below; roughly 1.8% of the tested compounds scored in any of these assays.
# rTrxR1 inhibitor: blocks rat thioredoxin reductase 1; O89049; recombinant rTrxR1, NADPH fluorescence consumption, selenite substrate; Potency, µM (top dose mostly 114 µM), for inactives: at the top dose activity change, negative = inhibition, hits mostly inhibitors; actives 1% (n = 390,000); AID 588453; note: % is set by controls: 0 for no effect and ±100 for the full control effect; nearly all actives have a fitted effect of over 65% in size
# Target sequence (O89049 whole entry, looked up): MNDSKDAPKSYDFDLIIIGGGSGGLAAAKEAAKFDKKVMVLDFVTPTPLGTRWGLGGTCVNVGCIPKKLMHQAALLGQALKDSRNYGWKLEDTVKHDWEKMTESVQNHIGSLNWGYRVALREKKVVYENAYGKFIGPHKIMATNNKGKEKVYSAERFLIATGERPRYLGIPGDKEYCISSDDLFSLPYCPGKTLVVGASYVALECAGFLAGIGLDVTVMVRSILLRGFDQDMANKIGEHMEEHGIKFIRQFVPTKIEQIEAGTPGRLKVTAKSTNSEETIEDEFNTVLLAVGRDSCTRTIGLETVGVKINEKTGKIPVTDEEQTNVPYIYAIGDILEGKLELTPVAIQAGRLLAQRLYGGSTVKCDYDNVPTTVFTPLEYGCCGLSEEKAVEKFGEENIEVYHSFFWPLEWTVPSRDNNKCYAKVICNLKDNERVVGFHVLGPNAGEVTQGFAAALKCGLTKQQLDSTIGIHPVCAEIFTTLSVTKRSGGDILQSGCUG
#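 Rat TrxR1 (90 nM in the dispensed reagent) was pre-reduced with 400 uM NADPH for 5 min at room temperature, then incubated with compound for 15 min. After 400 uM selenite was added, NADPH fluorescence (Ex 340/Em 450 nm) was followed for 8 min.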
# VDR inhibitor: inhibitors of human vitamin D receptor; P11473; VDR-SRC2-3 peptide fluorescence polarization, 2 h; Potency, µM, for the others: max response, negative = inhibition, hits mostly inhibitors; actives 0.93% (n = 400,000); note: % is set by controls: 0 for no effect and ±100 for the full control effect
#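 Compounds are added to VDR with labelled SRC2-3 coactivator peptide and held 2 h at room temperature. Inhibition of the VDR–peptide interaction is then read as a change in fluorescence polarization.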
# Vif-APOBEC3F blk: Vif-A3F binding inhibition | HeLa A3F-eYFP + Vif (tagged APOBEC3F with the HIV-1 protein that degrades it), YFP fluorescence increase | Potency, µM (titrated, usually from 46.1 µM), for inactives: at the highest dose activity, negative = active | actives 0.2% (n = 390,000); note: % of control where 0% means no effect; nearly all actives have a fitted effect of over 65% in size
#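 HeLa cells stably expressing Vif plus C-terminally eYFP-tagged A3F were seeded, incubated overnight at 37 deg C, dosed with compound, incubated overnight again at 37 deg C. Yellow fluorescence (Ex 488/Em 500-530) reported blocked Vif-mediated A3F-eYFP degradation.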
# TrxR1 substrate: substrates of rat thioredoxin reductase 1; actives 0.01% (n = 390,000); purified TrxR1 substrate turnover, NADPH consumption readout; O89049; Potency, µM (series often up to 114 µM), for inactives: at the top dose activity change, negative = substrate turnover; note: % is set by controls: 0 for no effect and ±100 for the full control effect; nearly all actives have a fitted effect of over 50% in size
#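 Rat TrxR1, dispensed at 90 nM, was prereduced with 400 uM NADPH (final) for 5 min at ~22 deg C, then incubated with compound 15 min before 400 uM selenite. A first-read NADPH fluorescence drop versus no-compound background flagged substrates.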
# Vif-APOBEC3G blk: inhibitors of Vif-APOBEC3G interaction | HeLa A3G-eYFP + Vif (tagged APOBEC3G with the HIV-1 protein that degrades it), YFP fluorescence, overnight | Potency, µM (doses to about 46.1 µM), without a hit: top-dose activity, negative = active, actives largely listed as inhibitors | actives 0.076% (n = 410,000); note: % is set by controls: 0 for no effect and ±100 for the full control effect; nearly all actives have a fitted effect of over 60% in size
#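 Read-out is eYFP fluorescence (Ex 488/Em 500-530) from Vif-expressing HeLa A3G-eYFP cells; more signal means A3G escaped Vif-mediated degradation. Cells plated overnight, compound pinned in, incubated overnight at 37 deg C.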
# * marks the source's active call; other numbers are inactive results; ? = inconclusive; · = no result shown; [ ] = dose if it differs, or a comment. Calls come from the whole dose curve; as a rule, active = well fitted curve in the direction sought with a large enough effect; inconclusive = small, poorly fitted or top-dose-only effect, or another doubt; inactive = no such curve, though single readings can be large; an effect the other way counts as inactive or inconclusive. Potency is the fitted concentration of half-maximal effect.
SMILES,rTrxR1 inhibitor,VDR inhibitor,Vif-APOBEC3F blk,TrxR1 substrate,Vif-APOBEC3G blk
COc1cccc(/C=N/n2c(C3CCCCC3)n[nH]c2=S)c1,-5.8%,9.0%,-8.8%,-3.0%,7.08µM*
Cc1cccc(C(=O)N=c2c(C#N)cc3c(=O)n4cccc(C)c4nc3n2Cc2ccco2)c1,6.31µM*,-24.6%,?,105.8%,-7.0%
Nc1c(Br)cc(Br)c2cccnc12,?,-2.0%,·,2.8%,-0.2%
CCOc1cc2c(C#N)c(N(CC)CC)nc(N)c2c(N)n1,13.0%[57.1 µM],44.7µM*,4.7%,5.1%,-1.4%
Cc1ccc(C)c(Nc2nc(-c3ccccc3)c3cc(Br)ccc3n2)c1,21.1%,-0.5%,·,-1.1%,·
O=C1[C@H](Cc2ccccc2)NC/C=C\C[C@@H](c2ccc(Cl)cc2)N1Cc1ccccc1,-3.3%,·,·,-1.8%,-2.3%
Cc1cc(C)cc(N2C(=O)CSC23C(=O)N(CC(=O)NCCc2ccccc2)c2ccccc23)c1 (centres undefined),10.1%,-2.3%,5.7%,-4.8%,1.1%
O=C(CNC(=O)C(c1ccccc1)c1ccccc1)OCC(=O)c1ccc2ccccc2c1,18.0%[0.0914 µM],62.4%,·,-7.4%,0.9%
Cc1cccc(OCCN2C(=O)C(=O)c3cccc(C)c32)c1,8.7%,?,-7.7%,1.9%,-1.2%
Cc1cc(C)nc(N/C=C(\C#N)C(=O)c2cccc(CSc3ccccc3)c2)n1,0.2%,·,·,-4.0%,-4.6%
COC(=O)c1cc(-c2ccc(C)o2)nc2ccccc12,31.6µM*,79.4µM*,-27.9%,2.2%,-5.5%
CC(C)(C)N(Cc1ccc2c(c1)OCO2)C(=O)/C=C\S(=O)c1ccccc1 (centres undefined),79.4µM*,70.8µM*,-0.9%,-6.5%,-27.6%
CCCCOc1nc2ccccc2nc1NS(=O)(=O)c1ccc(F)cc1,1.2%,11.6%,10µM*,-7.8%,-25.0%
CCN1C(=O)/C(=C2/Sc3ccc(OC)cc3N2C)SC1=Nc1ccc(OC)cc1,31.1%[57.1 µM],-7.5%,-12.5%,9.0%[57.1 µM],-2.5%
c1cc(SC2CCCCC2)cc(-c2nc3cnccn3c2NC2CCCCC2)c1,26.0%,-24.4%,25.1µM*,24.5%,?
C[N+]1(CC(=O)c2ccc(Cl)cc2)CCOCC1,2.7%,·,·,4.6%,-0.5%
Cc1ccc2nc(CO)[nH]c2c1,24.7%,·,·,7.1%,-0.1%
CC(/C=N/NC(=O)CSc1nc2ccccc2n1C)=C\c1ccco1,79.4µM*,-11.3%,-2.3%,-12.7%,?
O=S(=O)(Nc1ccc(O)c(Sc2nc3ccccc3s2)c1)c1ccc(F)cc1,6.5%,-19.2%,-2.9%,-3.3%,-5.6%
COc1cc(C(=O)OCC(=O)Nc2ccc(N3CCOCC3)cc2)ccc1OCC(C)C,1.8%,-1.5%,?,3.7%,7.94µM*
CC(C)c1ccc(S(=O)(=O)/N=C2\C=C(NS(=O)(=O)c3ccccc3)C(=O)c3ccccc32)cc1,?,79.4µM*,-9.7%,-5.3%,-4.0%
O=C(NCc1ccc(F)cc1)C1CCN(S(=O)(=O)c2ccc3c(c2)CCCN3C(=O)C2CCC2)CC1,21.2%[57.1 µM],5.1%,-1.9%,5.3%[57.1 µM],-0.9%
O=C(C[n+]1cccc(Br)c1)c1ccc(F)cc1,-0.8%,·,·,5.3%,2.1%
O=c1c(Cl)cc(Cl)nn1-c1ccccc1,25.1µM*,5.5%,3.2%,-5.4%,-16.3%
Cc1nc2ccc(NC(=O)N3CCOCC3)cc2nc1C,23.9%[57.1 µM],2.4%,-10.8%,85.7%,0.3%
O=c1cc(-c2ccccc2)oc2ccc(Cl)cc12,-5.3%[11.4 µM],18.4%,5.4%,5.3%[57.1 µM],-2.3%
CO/N=C(/C(=O)N[C@@H]1C(=O)N2C(C(=O)O)=C(CSc3nc(C)c(CC(=O)O)s3)CS[C@H]12)c1csc(N)n1,·,35.5µM*,·,·,·
O=C(COc1ccccc1C(=O)Nc1ccccc1)Nc1ccc2ccccc2c1,13.8%,·,·,3.4%,·
CCOc1ccc(NC(=O)C(c2ccccn2)N(C(=O)CCl)c2ccc(OCC)cc2)cc1 (centres undefined),79.4µM*,-10.4%,8.0%,-5.7%,-2.4%
CCOC(=O)[C@@H](N)CS,·,39.8µM*,·,·,·
